# Results taken from PubChem BioAssay AID371 (SRMLSC, 2006).
# In all, about 3,300 compounds went through this assay and about 280 (8.5%) were called active. The list comes from a sample in which actives are over-represented; it also holds similar structures and randomly drawn compounds. A number with no mark means an inactive call.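 The calls were made as follows: active = mean growth inhibition over the two runs of 50% or more; inactive = mean growth inhibition under 50%.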
# Test: A549 NSCLC cell proliferation inhibitors – ATP luminescence, human non-small cell lung line, primary screen (AID 371);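 also: compound exposure lasted 72 h before the ATP read; 0% = untreated cell signal and 100% = no luminescence left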
# Settings: at 10 µM, hits give high values
row,SMILES,growth inhibition
1,O=C(O)c1cc2n(n1)C(C(F)(F)F)CC(c1ccccc1)N2 (stereo not drawn),-0.01%
2,Cn1c(=O)c2c(nc(NCc3ccco3)n2CCc2ccccc2)n(C)c1=O,34.5%
3,O=C(Nc1ccc2c(c1)OCO2)c1cc2n(n1)C(C(F)(F)F)CC(c1ccccc1)N2 (stereo not drawn),10.4%
4,O=C(NC1CCCCC1)[C@H](O)[C@@H](O)C(=O)NC1CCCCC1,-22.3%
5,CN1CCN(CCC(=O)N2c3ccccc3Sc3ccc(Cl)cc32)CC1,13.4%
6,CCOC(=O)CSC1=C(C#N)C(c2ccc(OC)cc2)C2=C(CC(C)(C)CC2=O)N1 (stereo not drawn),9.46%
7,COc1ccc(CC(=O)OCN2C(=O)c3ccccc3C2=O)cc1,2.96%
8,COCCOC(=O)c1c(C)nc(SCC(=O)Nc2ccc(C)cc2)c(C#N)c1-c1ccco1,3.22%
9,NC(=O)C1CCN(CCC(=O)Nc2ccc(Br)cc2)CC1,7.48%
10,CCOC(=O)C1CCN(c2ncnc3c2cnn3-c2ccc(OC)cc2)CC1,4.94%
11,O=C1CC(N(O)C2CC(=O)N(Cc3ccccc3)C2=O)C(=O)N1Cc1ccccc1 (stereo not drawn),9.01%
12,CC(C)NCC(O)COc1ccc(CCOCC2CC2)cc1 (stereo not drawn),-0.79%
13,Cc1cccc(-c2nc(C#N)c(NC3CCCCC3)o2)c1,34.3%
14,COc1ccc([C@@H]2Sc3ccccc3N(CCN(C)C)C(=O)[C@@H]2OC(C)=O)cc1,15.1%
15,CCN1CCc2c(C#N)c(N3CCOCC3)nc(NCc3ccccc3)c2C1,23.9%
16,COc1ccc(/C(O)=C2/C(=O)C(=O)N(CCN3CCOCC3)C2c2ccccn2)cc1 (stereo not drawn),7.6%
17,Cc1ccc(-c2ccccc2NC(=O)C2C3C=CC(C3)C2C(=O)O)o1 (stereo not drawn),1.09%
18,C=CC[N+](C)(C)CCCNC(=O)/C=N/O,-6.91%
19,Cn1c(NCc2cccnc2)nc2c1c(=O)n(Cc1ccccc1F)c(=O)n2C,18.8%
20,CN(C)/C=C1\N=C(c2ccc(Cl)cc2Cl)OC1=O,19.7%
21,CCOC(=O)C1=C(C)NC(=O)NC1c1ccc2c(c1)OCO2 (stereo not drawn),5.16%
22,CCNC(=O)c1cc2c(=O)n3cccc(C)c3nc2n(CCc2ccccc2)c1=N,70.5% (active)
23,COc1cccc(NC(=O)C2CC(=O)n3cnnc3S2)c1 (stereo not drawn),-2.07%
24,O=C(O)CCCCCN1C(=O)CCC1=O,-0.47%
25,COc1ccc2[nH]c3c(N4CCN(Cc5ccc6c(c5)OCO6)CC4)ncnc3c2c1,76.3% (active)
26,O=C(NCCCN1CCOCC1)C1(c2ccccc2)CCOCC1,2.07%

row,SMILES,growth inhibition
1,O=C1c2ccccc2C(=O)C1c1ccc2ccccc2n1,74.9% (active)
2,COc1ccc(OC)c(C2C(C#N)=C(N)Oc3cc(C)[nH]c(=O)c32)c1 (stereo not drawn),3.98%
3,CCOC(=O)C1/C(=N\O)CC(C)(O)C(C(=O)OCC)C1c1ccc(N(C)C)cc1 (stereo not drawn),7.47%
4,COc1ccc2c(C)nc(Nc3nc(C)cc(C)n3)nc2c1,2.87%
5,Nc1nnc(-c2cccc(Cl)c2Cl)c(N)n1,14.4%
6,COC(=O)c1cc2c(=O)n3cccc(C)c3nc2n(Cc2cccnc2)c1=N,2.48%
7,c1ccc(-c2nn3c(C4CCCCC4)nnc3s2)cc1,5.6%
8,CCCCOc1ccc(C(=O)CCN2CCCCC2)cc1,-1.37%
9,CCN(CC)CCNC(=O)c1ccccc1N,2.63%
10,Cc1cccc(N2CC(=O)N(c3cccc(C)c3)CC2=O)c1,3.38%
11,c1ccc(-c2ccc(C(c3ccccc3)n3ccnc3)cc2)cc1 (stereo not drawn),78.7% (active)
12,CC1(C)Cc2c(c(N3CCOCC3)nc3snc(Br)c23)CO1,16%
13,Cc1c(NC(=O)c2coc(=O)c(Br)c2)c(=O)n(-c2ccccc2)n1C,80.5% (active)
14,N#CC1=C(N)N2C(=C(C#N)C1c1ccccc1)Sc1ccccc12 (stereo not drawn),-5.42%
15,COC(=O)c1cc(=O)n2c(-c3ccc(OC)cc3)csc2n1,-0.07%
16,Nc1nonc1-c1noc(-c2ccccc2)n1,8.32%
17,CC(NC(=O)Nc1nnc(C(F)(F)F)s1)(C(F)(F)F)C(F)(F)F,11.8%
18,CCOCCSc1nc2c(c(=O)[nH]c(=O)n2C)n1CCCc1ccccc1,20.2%
19,c1ccc2c(c1)CCN(c1ncnc3c1[nH]c1ccccc13)C2,77.4% (active)
20,C=C(C)CN1CCN(c2c(CCC#N)c(C)c(C#N)c3nc4ccccc4n23)CC1,25.9%
21,CCOC(=O)c1c(CN2CCN(CCO)CC2)n(C)c2cc(Br)c(OC)cc12,84.4% (active)
22,COc1cccc(/C=C2/CN(C)CC3=C2OC(N)=C(C#N)C3c2cccc(OC)c2)c1 (stereo not drawn),67.5% (active)
23,O=C1C(=O)N(CCN2CCOCC2)C(c2ccccn2)/C1=C(/O)c1ccccc1 (stereo not drawn),4.51%
24,Cc1ccc(C2/C(=C(/O)c3ccc(OC(C)C)cc3)C(=O)C(=O)N2CCN2CCOCC2)cc1 (stereo not drawn),-0.89%
25,CC1(C)Cc2c(C#N)c(N3CCOCC3)nc(-c3ccccc3)c2CO1,13.6%
26,CSc1nc(C)c2c(c1C#N)CCCC2,11.1%

row,SMILES,growth inhibition
1,CCOC(=O)/C(C#N)=C1/SC(CCO)C(=O)N1c1ccccc1 (stereo not drawn),-8.59%
2,CC1CC(C(F)(F)F)n2ncnc2N1 (stereo not drawn),2.4%
3,Cc1c(NC(=O)c2ccc(=O)oc2)c(=O)n(-c2ccccc2)n1C,-1.44%
4,O=C(O)CCSc1ccc2ccccc2n1,1.45%
5,CCCCNC(=O)c1c(N)n(/N=C/c2cccnc2)c2nc3ccccc3nc12,5.46%
6,Cc1c(O)c(CN2CCCC2)cc2c1oc(=O)c1ccccc12,9.98%
7,COCCNC(=O)c1c(N)n(CCC2=CCCCC2)c2nc3ccccc3nc12,91.2% (active)
8,CCCCSc1nnc2n(CCc3ccccc3)c(=O)c3c4c(sc3n12)COC(C)(C)C4,13.8%
9,Cc1c(CCC#N)c(N2CCN(C3CCCCC3)CC2)n2c(nc3ccccc32)c1C#N,89.1% (active)
10,O=CN1CCN(C(=O)CN2C(=O)c3ccccc3C2=O)CC1,-3.2%
11,Cc1ccc(N2C(=O)c3sc4nnc(C)c(=O)n4c3C2=O)cc1,-7.4%
12,Cc1cc(-c2ccccc2)nnc1NCCN1CCOCC1,-7.35%
13,C=CCOn1c(=O)c(-c2cc3ccccc3o2)[n+]([O-])c2ccccc21,8.84%
14,COc1ccc(N2CCN(C3CC(=O)NC3=O)CC2)cc1 (stereo not drawn),1.16%
15,CC1(C)Cc2c(sc3nc(SCC(=O)NCc4ccco4)n(-c4ccccc4)c(=O)c23)CS1,22.8%
16,COc1ccc(CN(C#N)c2nc(SC)nc(N(C)C)n2)cc1,32.9%
17,Cc1ccc(C2CC(c3cccs3)n3nc(N)nc3N2)cc1 (stereo not drawn),17.9%
18,N#Cc1c(N2CCOCC2)nc(N2CCCCC2)c2c1CCN(C1CCCCC1)C2,23.2%
19,N#Cc1nc(-c2cccs2)oc1NCc1ccccc1Cl,16.3%
20,CCOc1ccc(N=C2C(=O)N(CN3CCOCC3)c3ccccc32)cc1,20.3%
21,Cc1nc2c(o1)CCc1ccccc1C2O (stereo not drawn),0.13%
22,CCOC(=O)C1=C(N)N2C(=O)CSC2=C(C(=O)OC)C1,-0.01%
23,Clc1cccc(-c2nn3c(COc4ccccc4)nnc3s2)c1,-1.72%
24,COc1ccc(CCN2CCC(Nc3nc4ccccc4n3Cc3ccc(F)cc3)CC2)cc1,95.5% (active)
25,CN(CC(O)COc1ccc(OCC(O)CN(C)C2CCCCC2)cc1)C1CCCCC1 (stereo not drawn),50.1% (active)
26,CC(=O)O[C@]1(C(C)=O)CC[C@H]2[C@@H]3C=C(Cl)C4=CC(=O)CC[C@]4(C)[C@H]3CC[C@@]21C,52.6% (active)

row,SMILES,growth inhibition
1,CCc1cc2c(=O)c(-c3nc4ccccc4[nH]3)coc2cc1OC(=O)N1CCOCC1,-4.96%
2,N=c1c(C(=O)NCc2ccccc2)cc2c(=O)n3ccccc3nc2n1Cc1ccco1,90.5% (active)
3,N=c1c2c(-c3ccccc3)c(-c3ccccc3)n(Cc3ccccc3)c2ncn1CCCn1ccnc1,91.5% (active)
4,CC12CCC(=O)N1c1c(sc3nc(N4CCOCC4)c4c(c13)CCCC4)C(=O)N2 (stereo not drawn),4.33%
5,CCOC(=O)c1ccc(CC2S/C(=C(\C#N)C(C)=O)NC2=O)cc1 (stereo not drawn),26.4%
6,CC1(C)Cc2c(c(N3CCOCC3)nc3sc4c(NCc5ccco5)nnnc4c23)CS1,32.9%
7,CCC(NC(=O)Nc1nccs1)(C(F)(F)F)C(F)(F)F,2.27%
8,N#CC1=C(SCC(=O)c2ccc(Cl)cc2)NC2=C(C(=O)CCC2)C1c1ccco1 (stereo not drawn),80% (active)
9,CC12CN3CC(=O)N4CC5(C)CN(CC(C)(C4)C5=O)C(=O)CN(C1)CC(C)(C3)C2=O,1.18%
10,Cc1ccc(-n2c(SCC(=O)NCc3ccco3)nc3nc4c(cc3c2=O)COC(C)(C)C4)cc1,7.55%
11,O=CNC(=O)c1ccccc1C(=O)O,-1.48%
12,COc1cccc(-c2nc(NCC3CCCO3)c3ccccc3n2)c1O (stereo not drawn),83.8% (active)
13,CCOc1nc(-c2ccncc2)nc2ccccc12,10.3%
14,COC(=O)C1=C(N)Oc2cc(C)oc(=O)c2C1c1ccncc1 (stereo not drawn),-1.55%
15,CCC(C(=O)Nc1nccs1)(C(F)(F)F)C(F)(F)F,12.8%
16,CCN1CCc2c(C#N)c(NCc3ccccc3)nc(NCCO)c2C1,3.07%
17,CC(Sc1ccc2ccccc2n1)C(=O)O (stereo not drawn),-2.6%
18,O=c1c2c3c(sc2n2cnnc2n1Cc1ccccc1)CN(Cc1ccccc1)CC3,70.5% (active)
19,COc1cccc(C2C(C#N)=C(N)Oc3cc(C)[nH]c(=O)c32)c1OC (stereo not drawn),2.31%
20,CCCCCCc1cc2cc(C(=O)NC)c(=N)oc2cc1O,87.4% (active)
21,Cc1cc(Cl)ccc1OCC(=O)OC(C)C(=O)N(C)C (stereo not drawn),-0.96%
22,CCSc1nnc(NC(=O)C(C(F)(F)F)C(F)(F)F)s1,7.68%
23,Oc1ccccc1-c1nc(NCCN2CCOCC2)c2ccccc2n1,88.2% (active)
24,CCNC(=O)N(C(=O)NCC)n1c(C)nnc1C,-3.85%
25,Cc1cc(C)n(S(=O)(=O)/C=C/c2ccccc2)n1,68.5% (active)
